“And” between values parts separate entries of the source, which are not always exact repeats. Identical values can stand only once. About 2,000 (36%) of roughly 5,500 compounds were called active. Inconclusive results (about 18%) are left out. Cut-off read from the data, not from the text of the source: active = normalized growth mostly below about 0.91 (no sharp cut-off); inconclusive = no clear call, values can overlap the other calls; inactive = mostly above about 0.92. The list shows a part of the results.
Assay: chemical genetic growth profiling, strain panel (AID 1159580);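 note: tested at 20 µM; growth read once vehicle control cultures reached saturation at 30 °C; 1 = growth at the plate median or of vehicle wells; lower values mean less growth of the strain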
Conditions: S. cerevisiae deletion strains, growth OD

Measured: normalized growth

COc1c2ccoc2cc2oc(=O)ccc12
inactive: locus YAL021C, strain ccr4, stronger effect = lower value 0.957 | locus YAL026C, strain drs2, stronger effect = lower value 0.936 | locus YAL030W, strain snc1, stronger effect = lower value 0.993 | locus YBL061C, strain skt5, stronger effect = lower value 0.971 | locus YBR021W, strain FUR4, stronger effect = lower value 1.1 | locus YBR023C, strain chs3, stronger effect = lower value 0.968 | locus YBR171W, strain sec66, stronger effect = lower value 0.954 | locus YBR229C, strain ROT2, stronger effect = lower value 0.967 | locus YBR279W, strain paf1, stronger effect = lower value 0.974 | locus YCL011C, strain gbp2, stronger effect = lower value 0.942 | locus YCL016C, strain dcc1, stronger effect = lower value 0.959 | locus YCL061C, strain MRC1, stronger effect = lower value 0.97 | locus YCL069W, strain vba3, stronger effect = lower value 0.968 | locus YCR088W, strain abp1, stronger effect = lower value 0.987 | locus YDL005C, strain med2, stronger effect = lower value 0.996 | locus YDL040C, strain nat1, stronger effect = lower value 0.992 | locus YDL185W, strain tfp1, stronger effect = lower value 0.911 | locus YDR001C, strain nth1, stronger effect = lower value 0.976 | locus YDR069C, strain doa4, stronger effect = lower value 0.96 | locus YDR159W, strain sac3, stronger effect = lower value 1.04 | locus YDR297W, strain sur2, stronger effect = lower value 0.99 | locus YDR335W, strain msn5, stronger effect = lower value 0.953 | locus YDR392W, strain spt3, stronger effect = lower value 0.761 | locus YEL003W, strain gim4, stronger effect = lower value 0.96 | locus YEL037C, strain rad23, stronger effect = lower value 0.942 | locus YEL061C, strain CIN8 (second series), stronger effect = lower value 0.958 | locus YER015W, strain faa2, stronger effect = lower value 0.981 | locus YER016W, strain bim1, stronger effect = lower value 0.973 | locus YER111C, strain swi4, stronger effect = lower value 0.975 | locus YFR010W, strain ubp6, stronger effect = lower value 0.936 | locus YGL167C, strain pmr1, stronger effect = lower value 0.981 | locus YGL173C, strain kem1, stronger effect = lower value 0.96 | locus YGL227W, strain vid30, stronger effect = lower value 0.976 | locus YGL240W, strain doc1, stronger effect = lower value 0.896 | locus YGR229C, strain SMI1, stronger effect = lower value 0.839 | locus YHR013C, strain ard1, stronger effect = lower value 0.856 | locus YHR027C, strain rpn1, stronger effect = lower value 0.983 | locus YIL073C, strain SPO22, stronger effect = lower value 0.757 | locus YJL092W, strain hpr5, stronger effect = lower value 0.976 | locus YJL095W, strain BCK1 (second series), stronger effect = lower value 0.966 | locus YJL115W, strain asf1, stronger effect = lower value 0.967 | locus YJL129C, strain trk1, stronger effect = lower value 1.09 | locus YJL134W, strain LCB3, stronger effect = lower value 0.957 | locus YJL154C, strain vps35, stronger effect = lower value 0.977 | locus YJL164C, strain tpk1, stronger effect = lower value 0.937 | locus YJL166W, strain qcr8, stronger effect = lower value 0.91 | locus YJL168C, strain set2, stronger effect = lower value 0.958 | locus YJL187C, strain SWE1, stronger effect = lower value 1 | locus YJR066W, strain TOR1, stronger effect = lower value 0.829 | locus YKL009W, strain mrt4, stronger effect = lower value 0.914 | locus YKL068W, stronger effect = lower value 0.973 | locus YKR026C, strain gcn3, stronger effect = lower value 0.951 | locus YKR091W, strain srl3, stronger effect = lower value 0.996 | locus YLL001W, strain dnm1, stronger effect = lower value 0.977 | locus YLL026W, stronger effect = lower value 0.98 | locus YLL041C, strain sdh2, stronger effect = lower value 0.992 | locus YLR027C, strain aat2, stronger effect = lower value 0.971 | locus YLR039C, strain RIC1, stronger effect = lower value 0.906 | locus YLR102C, strain apc9, stronger effect = lower value 0.929 | locus YLR113W, strain HOG1, stronger effect = lower value 0.948 | locus YLR221C, strain rsa3, stronger effect = lower value 0.941 | locus YLR258W, strain gsy2, stronger effect = lower value 0.975 | locus YLR262C, strain YPT6 (second series), stronger effect = lower value 1.09 | locus YLR320W, strain mms22, stronger effect = lower value 0.887 | locus YLR342W, strain FKS1, stronger effect = lower value 1.01 | locus YLR357W, strain rsc2, stronger effect = lower value 1.13 | locus YLR370C, strain arc18, stronger effect = lower value 0.969 | locus YLR384C, strain iki3, stronger effect = lower value 0.956 | locus YMR058W, strain fet3, stronger effect = lower value 0.953 | locus YMR125W, strain sto1, stronger effect = lower value 1.03 | locus YMR129W, stronger effect = lower value 0.977 | locus YMR205C, strain PFK2, stronger effect = lower value 1.03 | locus YMR231W, strain pep5, stronger effect = lower value 0.983 | locus YMR307W, strain GAS1, stronger effect = lower value 0.974 | locus YNL071W, strain lat1, stronger effect = lower value 0.972 | locus YNL183C, strain NPR1, stronger effect = lower value 0.858 | locus YNL209W, strain ssb2, stronger effect = lower value 0.976 | locus YNL322C, strain KRE1 (second series), stronger effect = lower value 1.02 | locus YNR049C, strain mso1, stronger effect = lower value 0.991 | locus YOL012C, strain htz1 0.31 | locus YOR070C, strain gyp1, stronger effect = lower value 0.979 | locus YOR080W, strain dia2, stronger effect = lower value 0.979 | locus YOR265W, strain rbl2, stronger effect = lower value 0.989 | locus YOR290C, strain snf2, stronger effect = lower value 0.877 | locus YOR316C, strain cot1, stronger effect = lower value 0.975 | locus YPL078C, strain atp4, stronger effect = lower value 0.893 | locus YPL240C, strain hsp82, stronger effect = lower value 0.973 | locus YPL256C, strain CLN2, stronger effect = lower value 0.907 | locus YPR119W, strain clb2, stronger effect = lower value 0.964 | locus YPR141C, strain kar3, stronger effect = lower value 0.997
active: locus YBR009C, strain hhf1, stronger effect = lower value 0.886 | locus YBR231C, strain swc5, stronger effect = lower value 0.872 | locus YCL029C, strain bik1, stronger effect = lower value 0.647 | locus YDL035C, strain GPR1, stronger effect = lower value 0.734 | locus YDL074C, strain BRE1, stronger effect = lower value 0.544 | locus YDL101C, strain DUN1, stronger effect = lower value 0.613 | locus YDL134C, strain PPH21, stronger effect = lower value 0.703 | locus YDL192W, strain arf1, stronger effect = lower value 0.674 | locus YDR101C, strain arx1, stronger effect = lower value 0.741 | locus YDR137W, strain rgp1, stronger effect = lower value 1.16 [resistant] | locus YDR162C, strain NBP2, stronger effect = lower value 0.617 | locus YDR195W, strain ref2 1.38 [resistant] | locus YDR318W, strain mcm21, stronger effect = lower value 0.699 | locus YDR388W, stronger effect = lower value 0.814 | locus YDR502C, strain sam2, stronger effect = lower value 0.791 | locus YER110C, stronger effect = lower value 0.863 | locus YER155C, strain BEM2 (second series), stronger effect = lower value 0.653 | locus YER155C, strain BEM2, stronger effect = lower value 0.904 | locus YER167W, strain BCK2, stronger effect = lower value 0.885 | locus YGL078C, strain dbp3, stronger effect = lower value 0.91 | locus YGL086W, strain mad1, stronger effect = lower value 0.719 | locus YGL248W, strain PDE1, stronger effect = lower value 0.718 | locus YGL253W, strain hxk2, stronger effect = lower value 0.903 | locus YGR078C, strain PAC10, stronger effect = lower value 0.706 | locus YGR135W, strain pre9, stronger effect = lower value 0.688 | locus YGR252W, strain gcn5, stronger effect = lower value 0.554 | locus YHR030C, strain SLT2, stronger effect = lower value 0.729 and 0.802 | locus YHR079C, strain IRE1 (second series), stronger effect = lower value 0.854 | locus YHR079C, strain IRE1, stronger effect = lower value 0.801 | locus YHR094C, strain hxt1, stronger effect = lower value 0.922 | locus YHR129C, strain ARP1, stronger effect = lower value 0.863 | locus YHR142W, strain chs7, stronger effect = lower value 0.826 | locus YHR200W, strain rpn10, stronger effect = lower value 0.636 | locus YIL066C, strain RNR3, stronger effect = lower value 0.805 | locus YIL125W, strain kgd1, stronger effect = lower value 0.869 | locus YIR030C, strain dcg1, stronger effect = lower value 0.818 | locus YJL095W, strain BCK1, stronger effect = lower value 0.337 and 0.817 | locus YJL187C, strain SWE1 (second series), stronger effect = lower value 0.766 | locus YKL085W, strain MDH1 (second series), stronger effect = lower value 0.915 | locus YKL085W, strain MDH1, stronger effect = lower value 0.915 | locus YKL160W, strain elf1, stronger effect = lower value 0.902 | locus YKL190W, strain CNB1, stronger effect = lower value 0.898 | locus YKR001C, strain vps1, stronger effect = lower value 0.44 | locus YLR058C, strain SHM2, stronger effect = lower value 0.783 | locus YLR268W, strain sec22, stronger effect = lower value 0.71 | locus YLR371W, strain rom2, stronger effect = lower value 0.573 | locus YLR418C, strain cdc73, stronger effect = lower value 0.494 | locus YML016C, strain PPZ1, stronger effect = lower value 0.809 | locus YML032C, strain rad52, stronger effect = lower value 0.411 | locus YML120C, strain ndi1, stronger effect = lower value 0.901 | locus YML124C, strain tub3, stronger effect = lower value 0.872 | locus YMR078C, strain ctf18, stronger effect = lower value 0.878 | locus YMR223W, strain ubp8, stronger effect = lower value 0.764 | locus YNL067W, strain RPL9B, stronger effect = lower value 0.791 | locus YNL233W, strain BNI4, stronger effect = lower value 0.74 | locus YNL248C, strain rpa49, stronger effect = lower value 0.575 | locus YNL250W, strain rad50, stronger effect = lower value 0.856 | locus YNL271C, strain bni1, stronger effect = lower value 0.858 | locus YNL298W, strain CLA4, stronger effect = lower value 0.77 | locus YNL307C, strain MCK1, stronger effect = lower value 0.666 | locus YNR052C, strain pop2, stronger effect = lower value 0.737 | locus YOL006C, strain TOP1, stronger effect = lower value 0.419 | locus YOL147C, strain pex11, stronger effect = lower value 0.757 | locus YOR001W, strain rrp6, stronger effect = lower value 0.87 | locus YOR061W, strain CKA2, stronger effect = lower value 0.872 | locus YOR069W, strain VPS5, stronger effect = lower value 0.852 | locus YOR083W, strain WHI5, stronger effect = lower value 0.799 | locus YOR106W, strain vam3, stronger effect = lower value 0.854 | locus YOR136W, strain idh2, stronger effect = lower value 0.888 | locus YOR144C, strain elg1, stronger effect = lower value 0.852 | locus YOR184W, strain ser1, stronger effect = lower value 0.46 | locus YOR231W, strain MKK1, stronger effect = lower value 0.83 | locus YOR270C, strain vph1, stronger effect = lower value 0.751 | locus YPL051W, strain arl3, stronger effect = lower value 0.91 | locus YPL106C, strain sse1, stronger effect = lower value 0.78 | locus YPR163C, strain tif3, stronger effect = lower value 0.672 | locus YPR167C, strain met16, stronger effect = lower value 0.775 | strain wtn01, stronger effect = lower value 0.731
